Records with an inconclusive call do not appear. The source made the active and inactive calls. The calls were made as follows: active = hit-call score of the fitted dose curve at least 0.9, where 1 is the maximum; inconclusive = response in the unintended direction; inactive = score below 0.9.
Assays:
[1] = biological target: human Sirtuin 3 (SIRT3), SIRT3 (gene 23410) (UniProt Q9NTG7); assay: NVS_ENZ_hSIRT3: NovaScreen (NVS) Enzymatic Assay for human Sirtuin 3 (SIRT3) (AID 2283222)
Outline: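 Cell-free enzyme assay with recombinant protein and fluorescent substrate, product separated by electrophoretic mobility shift; read 1 hour after dosing. Screened in duplicate at 25 uM, then singleton concentration-response up to 50 uM; loss of signal versus DMSO.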

[2] = biological target: sheep Cyclooxygenase-1 (Cox1), PTGS1 (gene 443551) (UniProt P05979); assay: NVS_ENZ_oCOX1: NovaScreen (NVS) Enzymatic Assay for sheep Cyclooxygenase-1 (Cox1) (AID 2283239);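 also: actives reduce cyclooxygenase activity so potencies are for inhibitors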
Chain of sheep Cyclooxygenase-1 (Cox1), PTGS1 (gene 443551) (P05979 whole entry, looked up): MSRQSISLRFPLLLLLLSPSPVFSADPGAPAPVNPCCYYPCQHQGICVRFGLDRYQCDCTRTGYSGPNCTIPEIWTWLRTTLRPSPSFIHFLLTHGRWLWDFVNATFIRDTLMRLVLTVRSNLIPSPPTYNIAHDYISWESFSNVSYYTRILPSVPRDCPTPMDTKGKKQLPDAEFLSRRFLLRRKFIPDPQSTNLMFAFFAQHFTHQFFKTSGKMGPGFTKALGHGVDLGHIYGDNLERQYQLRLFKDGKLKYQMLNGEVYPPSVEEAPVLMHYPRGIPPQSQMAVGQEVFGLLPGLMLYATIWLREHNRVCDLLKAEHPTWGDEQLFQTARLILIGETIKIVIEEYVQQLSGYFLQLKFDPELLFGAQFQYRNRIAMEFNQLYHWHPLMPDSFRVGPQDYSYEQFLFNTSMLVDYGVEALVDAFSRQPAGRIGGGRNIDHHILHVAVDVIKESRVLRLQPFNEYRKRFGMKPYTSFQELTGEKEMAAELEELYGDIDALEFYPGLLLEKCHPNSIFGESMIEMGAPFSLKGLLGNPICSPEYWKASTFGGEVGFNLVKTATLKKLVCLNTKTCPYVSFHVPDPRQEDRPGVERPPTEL
Outline: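 Native ovine seminal vesicle protein serves as enzyme source in this biochemical assay. Colorimetric signal is recorded 0.66 h after chemical addition, and decreases versus the DMSO control define activity.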

[3] = biological target: human Tropomyosin Receptor Kinase A (TRKA), NTRK1 (gene 4914) (UniProt P04629); assay: NVS_ENZ_hTrkA: NovaScreen (NVS) Enzymatic Assay for human Tropomyosin Receptor Kinase A (TRKA) (AID 2283224)
Chain of human Tropomyosin Receptor Kinase A (TRKA), NTRK1 (gene 4914) (P04629 whole entry, looked up): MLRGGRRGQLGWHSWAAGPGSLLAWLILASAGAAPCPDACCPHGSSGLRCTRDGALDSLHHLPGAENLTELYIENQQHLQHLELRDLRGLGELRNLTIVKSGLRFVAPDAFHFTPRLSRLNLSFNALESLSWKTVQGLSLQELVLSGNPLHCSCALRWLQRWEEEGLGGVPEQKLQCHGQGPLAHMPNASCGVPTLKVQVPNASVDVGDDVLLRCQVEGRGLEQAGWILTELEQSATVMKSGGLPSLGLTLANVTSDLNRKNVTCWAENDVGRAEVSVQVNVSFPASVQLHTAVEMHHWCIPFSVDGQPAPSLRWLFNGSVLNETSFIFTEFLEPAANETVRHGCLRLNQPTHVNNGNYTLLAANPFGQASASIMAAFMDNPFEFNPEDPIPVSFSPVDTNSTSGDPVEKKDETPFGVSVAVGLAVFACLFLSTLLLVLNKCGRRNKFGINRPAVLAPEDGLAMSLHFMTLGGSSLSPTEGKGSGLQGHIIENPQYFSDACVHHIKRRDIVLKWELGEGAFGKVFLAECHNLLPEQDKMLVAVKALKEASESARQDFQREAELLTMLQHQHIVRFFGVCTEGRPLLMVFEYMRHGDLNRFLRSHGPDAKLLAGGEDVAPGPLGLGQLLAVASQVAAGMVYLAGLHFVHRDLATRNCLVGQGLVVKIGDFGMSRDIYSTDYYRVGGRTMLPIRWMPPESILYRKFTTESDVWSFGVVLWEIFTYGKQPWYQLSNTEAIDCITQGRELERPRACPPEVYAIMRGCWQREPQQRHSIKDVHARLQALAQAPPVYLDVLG
Outline: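 Recombinant human TrkA activity read after 1 h by fluorescence with electrophoretic mobility shift separating substrate and product. Primary screen in duplicate at 25 uM; actives were rerun in concentration-response up to 50 uM. Loss of signal versus DMSO.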

[4] = biological target: rabbit Imidazoline 2 Central (I2C), CKB (gene 100009085) (UniProt P00567); assay: NVS_ENZ_rabI2C: NovaScreen (NVS) Enzymatic Assay for rabbit Imidazoline 2 Central (I2C) (AID 2283228)
Chain of rabbit Imidazoline 2 Central (I2C), CKB (gene 100009085) (P00567 whole entry, looked up): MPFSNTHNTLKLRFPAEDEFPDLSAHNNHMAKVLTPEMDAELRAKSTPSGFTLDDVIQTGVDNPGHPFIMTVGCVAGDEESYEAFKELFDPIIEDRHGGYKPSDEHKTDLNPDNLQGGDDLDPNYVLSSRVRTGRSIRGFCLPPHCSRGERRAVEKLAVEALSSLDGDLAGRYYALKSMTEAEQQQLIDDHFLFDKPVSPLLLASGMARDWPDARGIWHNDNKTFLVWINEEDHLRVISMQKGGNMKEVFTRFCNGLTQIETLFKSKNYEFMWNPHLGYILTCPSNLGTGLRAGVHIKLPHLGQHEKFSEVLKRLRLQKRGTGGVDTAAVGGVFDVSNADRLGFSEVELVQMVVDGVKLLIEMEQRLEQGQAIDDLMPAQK
Outline: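 Rabbit brain membranes, cell-free; readout by filter-based scintillation counting 1.5 hours after dosing, loss of signal vs DMSO. Initial duplicate test at 25 uM, then concentration-response with 50 uM top concentration.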

[5] = biological target: human Vascular Endothelial Growth Factor Receptor 2 (VEGFR2), KDR (gene 3791) (UniProt P35968); assay: NVS_ENZ_hVEGFR2: NovaScreen (NVS) Enzymatic Assay for human Vascular Endothelial Growth Factor Receptor 2 (VEGFR2) (AID 2283230)
Chain of human Vascular Endothelial Growth Factor Receptor 2 (VEGFR2), KDR (gene 3791) (P35968 whole entry, looked up): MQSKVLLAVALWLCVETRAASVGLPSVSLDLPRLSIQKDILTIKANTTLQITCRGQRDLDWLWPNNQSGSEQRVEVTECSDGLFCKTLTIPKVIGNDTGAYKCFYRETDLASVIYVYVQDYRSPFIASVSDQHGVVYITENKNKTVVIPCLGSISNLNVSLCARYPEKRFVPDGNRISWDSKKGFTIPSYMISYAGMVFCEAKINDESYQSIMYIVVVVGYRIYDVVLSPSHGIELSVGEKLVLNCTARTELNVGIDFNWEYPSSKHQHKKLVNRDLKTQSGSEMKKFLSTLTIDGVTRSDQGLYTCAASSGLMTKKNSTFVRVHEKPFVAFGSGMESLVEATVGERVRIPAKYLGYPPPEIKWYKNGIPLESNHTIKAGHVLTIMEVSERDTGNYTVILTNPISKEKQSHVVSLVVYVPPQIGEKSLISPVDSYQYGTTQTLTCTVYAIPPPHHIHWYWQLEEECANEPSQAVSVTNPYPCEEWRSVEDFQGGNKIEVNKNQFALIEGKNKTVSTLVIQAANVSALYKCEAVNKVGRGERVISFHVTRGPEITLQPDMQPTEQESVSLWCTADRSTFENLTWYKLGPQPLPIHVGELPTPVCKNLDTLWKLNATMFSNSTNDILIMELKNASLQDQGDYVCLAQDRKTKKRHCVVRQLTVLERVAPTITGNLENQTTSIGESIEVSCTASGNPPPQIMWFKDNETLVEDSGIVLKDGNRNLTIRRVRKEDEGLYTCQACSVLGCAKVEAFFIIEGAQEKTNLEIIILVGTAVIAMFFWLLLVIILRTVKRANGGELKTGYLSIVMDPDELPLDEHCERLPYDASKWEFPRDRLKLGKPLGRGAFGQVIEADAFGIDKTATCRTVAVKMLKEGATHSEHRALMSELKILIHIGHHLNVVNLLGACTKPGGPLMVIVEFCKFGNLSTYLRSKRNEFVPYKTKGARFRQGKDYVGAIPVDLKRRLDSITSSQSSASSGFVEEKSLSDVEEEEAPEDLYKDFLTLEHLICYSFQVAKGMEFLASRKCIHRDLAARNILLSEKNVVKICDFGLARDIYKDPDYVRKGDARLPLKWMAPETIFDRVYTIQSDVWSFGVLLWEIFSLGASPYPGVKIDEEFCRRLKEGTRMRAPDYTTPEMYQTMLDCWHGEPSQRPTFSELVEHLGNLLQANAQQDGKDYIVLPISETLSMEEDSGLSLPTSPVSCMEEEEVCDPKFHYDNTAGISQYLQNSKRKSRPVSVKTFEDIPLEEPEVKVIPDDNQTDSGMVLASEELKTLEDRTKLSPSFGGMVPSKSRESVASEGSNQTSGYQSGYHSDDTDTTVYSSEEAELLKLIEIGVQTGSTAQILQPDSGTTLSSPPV
Outline: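 Cell-free recombinant VEGFR2 kinase, fluorescent substrate with electrophoretic mobility-shift separation; read 1 h after dosing. Screened at 25 uM in duplicate, hits to concentration-response up to 50 uM; loss-of-signal versus DMSO.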

[6] = biological target: bovine Dopamine Receptor (DR), Non-selective Binding, DRD1 (gene 281125) (UniProt Q95136); assay: NVS_GPCR_bDR_NonSelective: NovaScreen (NVS) G Protein-Coupled Receptor Assay for bovine Dopamine Receptor (DR), Non-selective Binding (AID 2283241)
Chain of bovine Dopamine Receptor (DR), Non-selective Binding, DRD1 (gene 281125) (Q95136 whole entry, looked up): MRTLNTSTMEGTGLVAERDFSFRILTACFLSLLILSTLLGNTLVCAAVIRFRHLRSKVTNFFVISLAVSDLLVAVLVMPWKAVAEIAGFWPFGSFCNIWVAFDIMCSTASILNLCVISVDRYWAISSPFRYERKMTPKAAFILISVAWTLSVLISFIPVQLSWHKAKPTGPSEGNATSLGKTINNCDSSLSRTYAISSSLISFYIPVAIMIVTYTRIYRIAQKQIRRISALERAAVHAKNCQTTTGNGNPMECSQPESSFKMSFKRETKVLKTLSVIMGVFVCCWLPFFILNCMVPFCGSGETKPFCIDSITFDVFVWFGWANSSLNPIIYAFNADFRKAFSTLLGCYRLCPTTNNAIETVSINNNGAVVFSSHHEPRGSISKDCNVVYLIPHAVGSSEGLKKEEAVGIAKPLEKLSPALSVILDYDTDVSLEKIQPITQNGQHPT
Outline: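 Bovine striatal membranes; radioligand displacement read by filtration and scintillation counting 1 h after dosing, loss of signal vs DMSO. Screened in duplicate at 25 uM, then concentration-response for hits.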

[7] = test system: guinea pig Muscarinic, Peripheral (Mperiperal) Receptor, Non-selective Binding, gene 100379235; assay: NVS_GPCR_gMPeripheral_NonSelective: NovaScreen (NVS) G Protein-Coupled Receptor Assay for guinea pig Muscarinic, Peripheral (Mperiperal) Receptor, Non-selective Binding (AID 2283250)
Outline: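 Guinea pig bladder membranes, radioligand binding read 1 h after dosing by filter scintillation counting; loss of signal vs DMSO. Primary duplicate screen at 25 uM, then concentration-response up to 50 uM.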

[8] = biological target: guinea pig Leukotriene D4 Receptor (LTD4), CYSLTR1 (gene 100135514) (UniProt Q2NNR5); assay: NVS_GPCR_gLTD4: NovaScreen (NVS) G Protein-Coupled Receptor Assay for guinea pig Leukotriene D4 Receptor (LTD4) (AID 2283248)
Chain of guinea pig Leukotriene D4 Receptor (LTD4), CYSLTR1 (gene 100135514) (Q2NNR5 whole entry, looked up): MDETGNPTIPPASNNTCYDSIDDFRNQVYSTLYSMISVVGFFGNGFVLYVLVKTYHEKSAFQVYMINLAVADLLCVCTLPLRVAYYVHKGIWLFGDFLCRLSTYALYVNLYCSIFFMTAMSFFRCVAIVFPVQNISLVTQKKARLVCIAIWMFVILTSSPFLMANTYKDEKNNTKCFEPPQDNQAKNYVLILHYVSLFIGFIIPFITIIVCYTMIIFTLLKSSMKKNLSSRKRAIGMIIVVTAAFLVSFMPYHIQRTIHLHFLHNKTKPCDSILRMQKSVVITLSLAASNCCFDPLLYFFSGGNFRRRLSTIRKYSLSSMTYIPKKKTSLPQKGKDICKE
Outline: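 Radioligand displacement on guinea pig lung membranes, 1 h incubation, filtration and scintillation counting; DMSO as negative control. Duplicate 25 uM primary screen, then singleton concentration-response up to 50 uM.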

[9] = NVS_GPCR_bNPY_NonSelective: NovaScreen (NVS) G Protein-Coupled Receptor Assay for bovine Neuropeptide Y (NPY) Receptor, Non-selective Binding (AID 2283245)
Outline: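 Bovine hippocampal membranes incubated 1 hour with radioligand and test chemical. Bound ligand measured by filter-based scintillation counting. Single-concentration screen at 25 uM in duplicate, then concentration-response up to 50 uM.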

[10] = biological target: human SRC Proto-Oncogene, Non-receptor Tyrosine Kinase (SRC), SRC (gene 6714) (UniProt P12931); assay: NVS_ENZ_hSRC: NovaScreen (NVS) Enzymatic Assay for human SRC Proto-Oncogene, Non-receptor Tyrosine Kinase (SRC) (AID 2283223)
Chain of human SRC Proto-Oncogene, Non-receptor Tyrosine Kinase (SRC), SRC (gene 6714) (P12931 whole entry, looked up): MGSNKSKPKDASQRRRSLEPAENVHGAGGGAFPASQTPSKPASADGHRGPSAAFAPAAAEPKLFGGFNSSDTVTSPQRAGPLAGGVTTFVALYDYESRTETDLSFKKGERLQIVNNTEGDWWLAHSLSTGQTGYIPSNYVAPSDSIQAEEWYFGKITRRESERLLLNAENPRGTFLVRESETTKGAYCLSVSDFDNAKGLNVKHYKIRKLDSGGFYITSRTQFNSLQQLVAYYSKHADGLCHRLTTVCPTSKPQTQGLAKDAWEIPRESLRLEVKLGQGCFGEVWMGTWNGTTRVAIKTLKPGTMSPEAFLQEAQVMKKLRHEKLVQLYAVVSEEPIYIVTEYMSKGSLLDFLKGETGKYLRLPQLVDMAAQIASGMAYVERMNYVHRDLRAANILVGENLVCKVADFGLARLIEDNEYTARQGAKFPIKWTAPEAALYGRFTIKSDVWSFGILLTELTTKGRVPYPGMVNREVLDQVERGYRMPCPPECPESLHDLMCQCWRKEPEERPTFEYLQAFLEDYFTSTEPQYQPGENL
Outline: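 Cell-free kinase activity assay with fluorescent substrate, product separated by electrophoretic mobility shift, read 1 h after dosing. Duplicate single point at 25 uM, then concentration-response up to 50 uM; loss of signal versus DMSO.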

Chain of human Sirtuin 3 (SIRT3), SIRT3 (gene 23410) (Q9NTG7 whole entry, looked up): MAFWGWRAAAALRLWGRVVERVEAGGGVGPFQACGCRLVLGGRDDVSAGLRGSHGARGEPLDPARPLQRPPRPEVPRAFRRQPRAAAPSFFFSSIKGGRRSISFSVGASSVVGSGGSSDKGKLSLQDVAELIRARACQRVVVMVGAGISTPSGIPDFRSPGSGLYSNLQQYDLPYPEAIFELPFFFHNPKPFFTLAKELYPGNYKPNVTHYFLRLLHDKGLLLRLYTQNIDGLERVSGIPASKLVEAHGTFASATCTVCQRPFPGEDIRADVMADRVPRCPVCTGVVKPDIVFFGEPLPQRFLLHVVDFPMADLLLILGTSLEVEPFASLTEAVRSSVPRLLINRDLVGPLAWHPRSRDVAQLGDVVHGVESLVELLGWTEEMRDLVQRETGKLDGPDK

In the case of `C[C@]12CC[C@@H]3c4ccc(O)cc4CC[C@H]3[C@@H]1CC[C@@H]2O`, the outcome [1] was “inactive”.

With `Cc1ccc(C(C)(C)O)cc1` the outcome [2] was “inactive”.

In the case of `C=CCOCC(O)CO` (stereo not drawn), the AC50 [2] was 25 µM (active).

For `CC(=O)c1ccc(C)cc1`, the outcome [2] was “inactive”.

For `Cc1cc(N)n(-c2ccccc2)n1`, the outcome [2] was “inactive”.

With `O=C(c1ccc(OCCN2CCCCC2)cc1)c1c(-c2ccc(O)cc2)sc2cc(O)ccc12` the AC50 [1] was 17.4 µM (active), the AC50 [3] was 25 µM (active) and the AC50 [4] was 10.3 µM (active). For the same molecule, the AC50 [5] was 3.07 µM (active), the AC50 [6] was 1.02 µM (active) and the AC50 [7] was 5.18 µM (active).

With `CC(O)COCC(C)O` (stereo not drawn) the outcome [2] was “inactive”.

For `c1ccc(Sc2ccccc2)cc1`, the outcome [2] was “inactive”.

In the case of `O=C1OC2(c3ccc(O)cc3Oc3cc(O)ccc32)c2ccccc21`, the AC50 [2] was 18.2 µM (active) and the outcome [8] was “inactive”.

With `CC/C(=C(\c1ccccc1)c1ccc(OCCN(C)C)cc1)c1ccccc1` the outcome [1] was “inactive”, the outcome [4] was “inactive” and the outcome [6] was “inactive”. For the same molecule, the AC50 [9] was 22.9 µM (active) and the AC50 [7] was 19.1 µM (active).

In the case of `CCCCCCCCCCCCS`, the AC50 [2] was 25 µM (active).

In the case of `CC(C)(O)CCc1ccccc1`, the outcome [2] was “inactive”.

With `COc1ccccc1NC(=O)CC(C)=O` the AC50 [2] was 14.6 µM (active).

For `O=[N+]([O-])c1cc(N(CCO)CCO)ccc1NCCO`, the outcome [8] was “inactive”.

In the case of `CC1=CC(C)C(C=O)C(C)C1` (stereo not drawn) (tested in a mixture with another compound), the outcome [8] was “inactive”.

For `C#C[C@]1(O)CC[C@H]2[C@@H]3CCc4cc(O)ccc4[C@H]3CC[C@@]21C`, the AC50 [10] was 38.4 µM (active) and the outcome [8] was “inactive”.

In the case of `CC(=O)CCC=C(C)CCC=C(C)C`, the AC50 [2] was 43.3 µM (active).
